Consider 40 compounds from PubChem BioAssay (NCATS).

Active and inactive are the calls of the source. Calls follow the shape of the dose curve; as a rule, active = well fitted activation curve with a large enough effect; inconclusive = small, poorly fitted or top-dose-only effect; inactive = flat fitted curve, though single readings scatter.

This assay can be described thus: Cellular Toxicity (caspase-3) N2a (AID 665).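 Also: compound exposure lasted 16 h at 37 °C before readout.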 Conditions: N2a cells, luminescence, normalized: DMSO 0%, 10 µM staurosporine 100%; series mostly up to 92.2 µM. An excerpt: NIH Chemical Genomics Center [NCGC]
NIH Molecular Libraries Screening Centers Network [MLSCN]
National Institutes of Environmental Health Sciences [NIEHS]
National Toxicology Program [NTP]
We have developed a 1536-well cell-based assay for quantitative high throughput screening (qHTS) against a number of cell lines to determine in vitro caspase 3/7 activity of small molecules. This particular assay uses the N2a cell line which is derived from mouse neuroblastoma.
NCGC Assay Protocol Summary:
The Caspase-Glo 3/7 assay (Promega) is a homogeneous method to measure caspase-3 and caspase-7 activities in cultured cells. The quantitation of caspase 3/7 activity is based on the cleavage of a peptide-aminoluciferin substrate. After caspase cleaves the substrate the free aminoluciferin is liberated and serves as the substrate of luciferase, which generates the light. The luminescent signal is proportional to the amount of caspase 3/7 activity present.
Using the Caspase-Glo 3/7 assay, the amount of caspase 3/7 activity was measured in the N2a cells with complete culture medium following compound treatment for 16 hours. The assay was performed in opaque white 1536-well plates. In the screen, staurosporine and doxorubicin were used as positive controls. Library compounds were measured for their ability to cause the activation of caspase 3/7 in the cell line, as reflected by an increase in luminescence signal, in a concentration-dependent manner. Data were normalized to the controls for basal activity (DMSO only) and 100% stimulation (10 uM staurosporine). AC50 values were determined from concentration-response data modeled with the standard Hill equation.
qHTS protocol for caspase 3/7 assay in mouse N2a cell line
[Step] [Parameter] [Value] [Description]
1. Reagent; 5 uL; 1500 mouse N2a cells/well
2. Time; 5 hr; 37 °C incubation
4. Controls; 23 nL; doxorubicin 7 pM to 100 uM & staurosporine 1.4 pM to 20 uM
5. Time; 16 hr; 37 °C incubation
6. Reagent; 5 uL; Caspase-Glo 3/7 reagent
7. Time; 1 hr; Room Temperature
8. Detection; Luminescence; Viewlux plate reader
Keywords: caspase 3/7, apoptosis, mouse N2a cell line, luminescence, NTPHTS, NTPHTS_NCGC, NIEHS, EPA, DSSTox, MLSMR, MLSCN, NIH Roadmap, qHTS, NCGC
For the compound `C=CC(=C)CCC=C(C)C`, the call was inactive.

As for `CC1=CC(C)(C)Nc2ccccc21`, the compound was called inactive.

With `O=C(O)c1ccccc1`, the compound was called inactive.

Consider `O[C@@H]([C@H](O)[C@@H](O)CBr)[C@@H](O)CBr`, for which the outcome was inactive.

Regarding `CCCCCCCCCCCC(=O)O`, the result was inactive.

`COC(=O)c1ccc(C=O)cc1`: the result was inactive.

With `C=CC(=O)OCCOCCOCCOCCOC(=O)C=C`, the compound was classed as inactive.

Turning to `COc1ccc(/C=C/c2cc(OC)cc(=O)o2)cc1`, the result was inactive.

With `Nc1ccc(Cl)cc1Cl`, the result was inactive.

As for `c1ccc2scnc2c1`, the compound was called inactive.

With `CC(C)=CCCC(C)CCO` (stereo not given), the compound was called inactive.

With `Clc1cc(Cl)c(Cl)cc1Cl`, the call was inactive.

Regarding `C=C(C)C1CC=C(C)C(O)C1` (stereo not given), the result was inactive.

Consider `CCCCCCCCO`, for which the compound was called inactive.

In the case of `COC(=O)CCCCC(=O)OC`, the call was inactive.

As for `CCCCC(CC)CN` (stereo not given), the outcome was inactive.

As for `CN(C)C=O`, the call was inactive.

Regarding `O=C(O)c1ccc(O)cc1O`, the outcome was inactive.

For `CCC(O)OC(O)CC` (stereo not given), the call was inactive.

As for `CCO`, the compound was called inactive.

For the compound `Cc1cccc([N+](=O)[O-])c1C`, the call was inactive.

For `Cc1c(N=C=O)cccc1N=C=O`, the compound was called inactive.

For `CCC(C)c1ccccc1O` (stereo not given), the result was inactive.

For the compound `CC1=C2[C@H](/C=C(\C)C(=O)O)CC[C@@H](C)[C@H]2CC1`, the outcome was inactive.

As to `C[C@H](CCC(=O)O)[C@H]1CC[C@H]2[C@@H]3CC[C@@H]4C[C@H](O)CC[C@]4(C)[C@H]3CC[C@]12C`, the compound was called inactive.

For the compound `Cc1ccc(N)c([N+](=O)[O-])c1`, the compound was classed as inactive.

Consider `OCCNCCO`, for which the result was inactive.

For the compound `O=C(/C=C/c1ccc(O)c(O)c1)O[C@@H](C(=O)O)[C@@H](OC(=O)/C=C/c1ccc(O)c(O)c1)C(=O)O`, the result was inactive.

In the case of `Cc1ccccc1C`, the compound was classed as inactive.

In the case of `O=C(O)c1ccccc1C(c1ccc(O)cc1)c1ccc(O)cc1`, the result was inactive.

Take `CCCCCCCCCCCCCCC1CO1` (stereo not given): the outcome was inactive.

As to `CCO[Si](CCCN)(OCC)OCC`, the result was inactive.

Regarding `COC(=O)c1ccc(C)cc1`, the compound was called inactive.

As to `CC1(C)CC(N=C=O)CC(C)(CN=C=O)C1` (stereo not given), the compound was classed as inactive.

For `Cc1ccc([N+](=O)[O-])cc1N`, the compound was classed as inactive.

Take `C=CCc1ccc(OC)c(OC)c1`: the outcome was inactive.

Take `Clc1cc(Cl)c(Cl)c(Cl)c1Cl`: the compound was called inactive.

Consider `O=S(=O)(O)c1ccccc1`, for which the outcome was inactive.

Turning to `Cc1ccc([N+](=O)[O-])c(C)c1`, the call was inactive.

Take `c1ccc2c(c1)[nH]c1ccccc12`: the call was inactive.
